Bioassay records: PubChem BioAssay, several laboratories
NALP1 inh: inhibitors of NALP1 inflammasome in yeast | inhibition, % at 10 µM | actives 0.61% (n = 280,000) | S. cerevisiae NALP1/ASC/caspase-1 growth, X-gal OD620, 72 h; in the data active = inhibition mostly above about 24%, no sharp cut-off; inactive = mostly below about 32%
NALP3 yeast inh: blocks the NALP3 inflammasome reconstituted in yeast; Yeast reconstituted NLRP3/ASC/caspase-1, beta-gal luminescence, 24 h; actives 0.39% (n = 330,000); inhibition, % at 10 µM;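 active = inhibition of 50% or more; inactive = inhibition below 50%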;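 also: plate controls were induced DMSO wells for no effect and uninduced yeast grown without galactose for full effect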
TIM10 inh: TIM10 yeast growth inhibition. S. cerevisiae TIM10 strain growth, BacTiter-Glo luminescence, 24 h. inhibition, % at 10 µM. actives 1.4% (n = 330,000);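 active = inhibition of 40% or more at the single tested concentration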;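 also: wild-type TIM10 isogenic control strain grown at permissive 25 °C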
tim23-1 inh: inhibits growth of tim23-1 mutant yeast | S. cerevisiae tim23-1 growth, BacTiter-Glo luminescence, 24 h | inhibition, % at 20 µM | actives 1.3% (n = 330,000) | AID 463212;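 active = growth inhibition of the mutant yeast at or above 50%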;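 also: temperature-sensitive mutant grown at 25 °C; plate controls were DMSO-treated mutant yeast for no effect and medium wells lacking yeast for full effect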
tim10-1 inh: tim10-1 yeast growth inhibition | AID 463190 | S. cerevisiae tim10-1 ts strain growth, BacTiter-Glo, 24 h | actives 2.2% (n = 330,000) | inhibition, % at 20 µM;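 active = inhibition of at least 40%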;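 also: mutant grown at 25 °C; 0% = DMSO wells with yeast and 100% = wells holding no yeast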
V-ATPase pH: yeast V-ATPase proton transport regulation by pHLuorin. actives 0.37% (n = 350,000). S. cerevisiae, pHLuorin cytosolic pH fluorescence. response, % at 10 µM; in the data active = response mostly above about 7.3%, no sharp cut-off; inactive = mostly below about 5.4%; also: actives read high
TIM10 conf: TIM10 yeast growth inhibition, confirmed. shares compounds with TIM10 inh. S. cerevisiae tim10 strain growth, BacTiter-Glo luminescence, 24 h. inhibition, % at 10 µM. actives 63% (n = 4,600);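 active = inhibition of yeast growth at or above a set limit in either of two replicates at 10 µM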;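 also: this counterscreen used the strain with wild-type TIM10; 0% = yeast with DMSO and 100% = medium wells lacking yeast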
Numbers without * were called inactive; . = not tested or not shown. Shown are actives, neighbours in structure and some others; about 4.2% of the full set was active somewhere.

SMILES	NALP1 inh	NALP3 yeast inh	TIM10 inh	tim23-1 inh	tim10-1 inh	V-ATPase pH	TIM10 conf
Nc1c(C(=O)Nc2ccccc2F)sc2nc(-c3ccco3)ccc12	-6	9	41*	6	18	-2	19
Cn1c(=O)n(C)c2cc([N+](=O)[O-])c(N3CCN(S(=O)(=O)c4ccc5ccccc5c4)CC3)cc21	32	17	18	26	21	0	.
COC(=O)CCC(=O)c1oc2ccc(Cl)cc2c1NC(=O)CCCN1C(=O)c2ccccc2C1=O	14	23	-6	-7	33	-2	.
O=C1NCCOC(=O)[C@H](Cc2ccc(F)cc2)C/C=C\C[C@H]1CC(=O)N(CCO)Cc1ccccc1	.	8	47*	-9	-6	2	-5
CNc1ncc(C(=O)c2ccc(Cl)c(Cl)c2)s1	-2	35	55*	47	37	3	30
CSc1ccc(S(=O)(=O)NCC(=O)OC2CCOC2=O)cc1[N+](=O)[O-] (configuration not stated)	.	12	-10	8	-5	4	.
Cc1ccc(N2C(=O)CC(Sc3ccccc3C(=O)O)C2=O)c([N+](=O)[O-])c1 (configuration not stated)	4	4	29	19	27	0	.
COc1ccc(C2NC(=O)c3ccccc3N2)cc1OC (configuration not stated)	12	-4	10	11	22	-3	.
CCOc1ccc(NC(=O)c2nn(C)c(C(=O)Nc3ccc(OCC)cc3)c2[N+](=O)[O-])cc1	10	19	94*	-2	-15	-1	-24
Cc1ccc(NC(=S)N/N=C/c2ccc([N+](=O)[O-])s2)cc1	26	16	46*	-11	18	1	-18
COc1ccc(CCNC(=O)CNS(=O)(=O)c2ccc(Br)cc2)cc1	.	-12	17	7	14	0	.
CCN1C(=O)C(=Cc2cccc(OC)c2Oc2ccc([N+](=O)[O-])cc2[N+](=O)[O-])SC1=S	4	15	44*	42	25	2	6
O=C(O)CCn1c(=S)n(CCC(=O)O)c2ccccc21	.	5	-17	7	-7	0	.
O=C(Nc1ccc(N2CCOCC2)cc1)c1ccc(S(=O)(=O)NCc2ccco2)cc1	15	17	0	-3	-2	-3	.
CCOc1ccc(/C=N/NC(=S)Nc2c(C)cccc2C)cc1	29	27	52*	31	36	0	4
CCS(=O)(=O)NCC(c1cccnc1)N1CCN(c2ccc(OC)cc2)CC1 (configuration not stated)	6	10	-6	21	-3	5	.
CCCN(C(=O)Cn1ncc2c(=O)oc3ccccc3c21)c1cccc(C)c1	19	-7	41*	31	33	0	16
COC(=O)c1ccc(N2CCOCC2)c(NC(=O)c2cccs2)c1	14	9	16	15	17	-1	.
O=c1c2c3c(sc2ncn1/N=C/c1ccc([N+](=O)[O-])o1)CCCC3	10	35	69*	-79	-21	-7	96*
COC(=O)c1c(NC(=O)COc2ccc(Cl)cc2)sc2c1CC(C)(C)NC2(C)C	26	22	46*	44	39	2	31
O=S(=O)(Nc1cc(Cl)ccc1N1CCCCC1)c1cccs1	12	0	40*	33	37	-2	20
O=C(Nc1ccccc1)Nc1cccc(Cl)c1Cl	37	25	45*	40	20	2	18
O=C1CSC(c2cn(-c3ccccc3)nc2-c2cc3ccccc3oc2=O)N1Cc1ccco1 (configuration not stated)	12	2	42*	27	33	1	8
CC1(C)CC(=O)C2=C(C1)NC(Nc1nc3ccccc3o1)=NC21CCCC1	.	-2	18	8	6	0	.
COc1ccc(CNC(=O)CSc2cccc3cccnc23)cc1	.	-5	51*	0	14	2	12
CC(C)C[C@H]1CNC(=S)N1CC1CCN(CCCC2CCCC2)CC1	.	.	.	.	.	2	.
O=C(c1ccccc1O)N1N=C(c2ccccc2)CC1(O)C(F)(F)F (configuration not stated)	10	-6	46*	34	29	0	4
CC1CCc2nc3ccc(S(=O)(=O)N4CCC(C(=O)N5CCCCCC5)CC4)cc3c(C(=O)O)c2C1 (configuration not stated)	5	5	3	12	5	0	.
Nc1ccc(C#Cc2ccc3sc4ccccc4c(=O)c3c2)cc1	.	31	26	23	19	-3	.
Cc1cc(C)c(NC(=O)C2CCCN2CCOC(=O)c2cccc([N+](=O)[O-])c2)c(C)c1 (configuration not stated)	28	3	41*	39	36	-3	17
